The panel holds about 79,000 compounds, 15% with a hit somewhere; the sample as a whole holds those more often. A number with no mark means an inactive call. Active and inactive are the calls of the source. No stated cut-off is given here; in the data, active means growth inhibition above about 70%; inactive means the rest.
What was measured:
[1] = NCI Yeast Anticancer Drug Screen. Data for the rad52 strain (AID 147);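 further: 0% = growth of vehicle-treated control cultures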; conditions: S. cerevisiae rad52 mutant growth inhibition, active compounds read high
Method in brief: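 Genetically altered yeast (DNA damage repair defect) treated with compound; inhibition calculated relative to vehicle.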

[2] = NCI Yeast Anticancer Drug Screen. Data for the wt1 strain (AID 149);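 further: 0% = growth of vehicle-treated wt1 cultures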; conditions: S. cerevisiae wt1 strain (SPY 50644) growth inhibition, active compounds read high
Method in brief: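 Readout: yeast growth inhibition, normalised to vehicle controls, in the wt1 strain exposed to test compounds.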

[3] = NCI Yeast Anticancer Drug Screen. Data for the rad50EPP+ strain (AID 151);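 further: 0% = growth of vehicle-treated control cultures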; conditions: S. cerevisiae rad50 mutant strain, active compounds read high
Method in brief: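 Strain rad50EPP+; compound exposure; % growth inhibition vs vehicle.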

[4] = NCI Yeast Anticancer Drug Screen. Data for the mgt1 strain (AID 153); conditions: S. cerevisiae mgt1 mutant growth inhibition, active compounds read high
Method in brief: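 Read-out: yeast growth inhibition vs vehicle control. Strain mgt1, drawn from a panel altered in DNA damage repair or cell cycle control.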

[5] = NCI Yeast Anticancer Drug Screen. Data for the rad50 strain (AID 155);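 further: 0% = growth of vehicle-only cultures of the same strain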; conditions: S. cerevisiae rad50 strain growth inhibition, active compounds read high
Method in brief: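 Compounds were tested on a yeast strain with an engineered DNA damage repair alteration; the reported value is growth inhibition normalised to vehicle treatment.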

[6] = NCI Yeast Anticancer Drug Screen. Data for the mec2-1 strain (AID 157); conditions: S. cerevisiae mec2-1 strain, active compounds read high
Method in brief: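 Cells of the genetically defined mec2-1 yeast strain are incubated with test compound. Inhibition of growth is calculated against vehicle-treated controls.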

[7] = NCI Yeast Anticancer Drug Screen. Data for the rad14 strain (AID 159);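 further: 0% = growth of vehicle-treated control cultures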; conditions: S. cerevisiae rad14 strain growth inhibition, active compounds read high
Method in brief: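 Compound-treated yeast with a defined DNA-repair lesion; growth inhibition normalised to vehicle-treated cultures.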

[8] = NCI Yeast Anticancer Drug Screen. Data for the sgs1 mgt1 strain (AID 161);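 further: 0% = growth of cultures given vehicle only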; conditions: S. cerevisiae sgs1 mgt1 strain, active compounds read high
Method in brief: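 Read-out: growth inhibition vs vehicle controls. Cells: mutant yeast strain deficient in DNA damage repair.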

[9] = NCI Yeast Anticancer Drug Screen. Data for the CLN2oe strain (AID 163);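 further: 0% = growth of vehicle-only control cultures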; conditions: S. cerevisiae CLN2oe strain, active compounds read high
Method in brief: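 Strain altered in cell-cycle control, incubated with compound; growth compared to solvent-treated controls.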

[10] = NCI Yeast Anticancer Drug Screen. Data for the cln2 rad14 strain (AID 165);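 further: 0% = growth equal to vehicle treated cultures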; conditions: S. cerevisiae cln2 rad14 strain, active compounds read high
Method in brief: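 The screen exposed genetically defined yeast (cln2 rad14) to test compounds and scored growth inhibition relative to vehicle-treated controls.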

[11] = NCI Yeast Anticancer Drug Screen. Data for the bub3 strain (AID 167); conditions: S. cerevisiae bub3 mutant strain, active compounds read high
Method in brief: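 Growth of a checkpoint-deficient yeast mutant is measured after compound exposure. Values represent inhibition relative to vehicle.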

[12] = NCI Yeast Anticancer Drug Screen. Data for the wt2 strain (AID 169);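 further: 0% = growth of vehicle-treated yeast cultures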; conditions: S. cerevisiae wt2 strain growth inhibition, active compounds read high
Method in brief: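 Steps: yeast strain treated with compound; growth recorded; inhibition calculated relative to cultures given vehicle alone.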

[13] = NCI Yeast Anticancer Drug Screen. Data for the mlh1 strain (AID 171);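 further: 0% = growth of vehicle-treated control cultures of the same strain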; conditions: S. cerevisiae mlh1 strain growth inhibition, active compounds read high
Method in brief: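 Yeast screen: mutant strain plus compound, growth scored against vehicle control wells.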

[14] = NCI Yeast Anticancer Drug Screen. Data for the sgs1 strain (AID 173);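 further: 0% = growth of vehicle-only control cultures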; conditions: S. cerevisiae sgs1 mutant, active compounds read high
Method in brief: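 Inhibition of yeast growth served as the measure. The mutant strain was treated with each compound, and growth was normalised to cultures receiving vehicle alone.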

[15] = NCI Yeast Anticancer Drug Screen. Data for the mlh1 rad18 strain (AID 175); conditions: S. cerevisiae mlh1 rad18 strain growth inhibition, active compounds read high
Method in brief: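 Compound-treated yeast growth, normalised to vehicle controls. Strain bears defined DNA repair mutations.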

[16] = NCI Yeast Anticancer Drug Screen. Data for the rad18 strain (AID 177); conditions: S. cerevisiae rad18 mutant growth inhibition, active compounds read high
Method in brief: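 Inhibition values reflect reduced yeast growth compared with vehicle-treated controls, using a strain engineered with a DNA damage repair defect.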

[17] = at 5.0 µM (retest, dose inferred, filed as 0.5)
[18] = at 50.0 µM (retest, dose inferred, filed as 5.0)

## CN(C)CCNc1ccc2ncn3c4ccc(O)cc4c(=O)c1c23
[1]; at 1.2 µM
  growth inhibition: -10%
[1]; at 3.7 µM
  growth inhibition: 3%
[1]; at 11.0 µM
  growth inhibition: 4%
[1]; at 33.0 µM
  growth inhibition: 3%
[1]; at 100.0 µM
  growth inhibition: 30%
[2]; at 1.2 µM
  growth inhibition: -21%
[2]; at 3.7 µM
  growth inhibition: -6%
[2]; at 11.0 µM
  growth inhibition: -21%
[2]; at 33.0 µM
  growth inhibition: 0%
[2]; at 100.0 µM
  growth inhibition: -27%
[3]; at 1.2 µM
  growth inhibition: -33%
[3]; at 3.7 µM
  growth inhibition: -12%
[3]; at 11.0 µM
  growth inhibition: -21%
[3]; at 33.0 µM
  growth inhibition: -1%
[3]; at 100.0 µM
  growth inhibition: 5%
[4]; at 1.2 µM
  growth inhibition: -5%
[4]; at 3.7 µM
  growth inhibition: 7%
[4]; at 11.0 µM
  growth inhibition: -19%
[4]; at 33.0 µM
  growth inhibition: -10%
[4]; at 100.0 µM
  growth inhibition: 2%
[5]; at 1.2 µM
  growth inhibition: -14%
[5]; at 3.7 µM
  growth inhibition: 4%
[5]; [17]
  growth inhibition: 50%
[5]; at 11.0 µM
  growth inhibition: -6%
[5]; at 33.0 µM
  growth inhibition: 8%
[5]; [18]
  growth inhibition: 86% (active)
[5]; at 50.0 µM
  growth inhibition: -17.1%
[5]; at 100.0 µM
  growth inhibition: 22%
[6]; at 1.2 µM
  growth inhibition: -12%
[6]; at 3.7 µM
  growth inhibition: -7%
[6]; [17]
  growth inhibition: 0%
[6]; at 11.0 µM
  growth inhibition: -4%
[6]; at 33.0 µM
  growth inhibition: -9%
[6]; [18]
  growth inhibition: 7%
[6]; at 50.0 µM
  growth inhibition: -10.1%
[6]; at 100.0 µM
  growth inhibition: -20%
[7]; at 1.2 µM
  growth inhibition: -35%
[7]; at 3.7 µM
  growth inhibition: -35%
[7]; at 11.0 µM
  growth inhibition: -31%
[7]; at 33.0 µM
  growth inhibition: -30%
[7]; at 100.0 µM
  growth inhibition: -23%
[8]; [17]
  growth inhibition: 13%
[8]; [18]
  growth inhibition: 7%
[8]; at 50.0 µM
  growth inhibition: -10.6%
[9]; at 1.2 µM
  growth inhibition: -12%
[9]; at 3.7 µM
  growth inhibition: 1%
[9]; at 11.0 µM
  growth inhibition: 9%
[9]; at 33.0 µM
  growth inhibition: 13%
[9]; at 100.0 µM
  growth inhibition: 8%
[10]; [17]
  growth inhibition: 9%
[10]; [18]
  growth inhibition: 12%
[10]; at 50.0 µM
  growth inhibition: 27.6%
[11]; at 1.2 µM
  growth inhibition: -19%
[11]; at 3.7 µM
  growth inhibition: -12%
[11]; [17]
  growth inhibition: 11%
[11]; at 11.0 µM
  growth inhibition: -14%
[11]; at 33.0 µM
  growth inhibition: 3%
[11]; [18]
  growth inhibition: 11%
[11]; at 50.0 µM
  growth inhibition: -1%
[11]; at 100.0 µM
  growth inhibition: 7%
[12]; at 1.2 µM
  growth inhibition: -8%
[12]; at 3.7 µM
  growth inhibition: -3%
[12]; at 11.0 µM
  growth inhibition: -2%
[12]; at 33.0 µM
  growth inhibition: -8%
[12]; at 100.0 µM
  growth inhibition: -11%
[13]; at 1.2 µM
  growth inhibition: -23%
[13]; at 3.7 µM
  growth inhibition: -21%
[13]; at 11.0 µM
  growth inhibition: -15%
[13]; at 33.0 µM
  growth inhibition: -4%
[13]; at 100.0 µM
  growth inhibition: -8%
[14]; at 1.2 µM
  growth inhibition: -21%
[14]; at 3.7 µM
  growth inhibition: -17%
[14]; at 11.0 µM
  growth inhibition: -3%
[14]; at 33.0 µM
  growth inhibition: -16%
[14]; at 100.0 µM
  growth inhibition: -23%
[15]; [17]
  growth inhibition: 4%
[15]; [18]
  growth inhibition: 12%
[15]; at 50.0 µM
  growth inhibition: -48.5%
[16]; at 1.2 µM
  growth inhibition: -23%
[16]; at 3.7 µM
  growth inhibition: -1%
[16]; at 11.0 µM
  growth inhibition: -9%
[16]; at 33.0 µM
  growth inhibition: -12%
[16]; at 100.0 µM
  growth inhibition: -12%

## Cc1cccc(C)c1NC(=O)CCC(=O)C(C)C(=O)c1ccc(O)cc1 (stereo unspecified)
[1]; at 1.2 µM
  growth inhibition: 2%
[1]; at 3.7 µM
  growth inhibition: 1%
[1]; at 11.0 µM
  growth inhibition: 2%
[1]; at 33.0 µM
  growth inhibition: 1%
[1]; at 100.0 µM
  growth inhibition: 0%
[2]; at 1.2 µM
  growth inhibition: -1%
[2]; at 3.7 µM
  growth inhibition: -2%
[2]; at 11.0 µM
  growth inhibition: -1%
[2]; at 33.0 µM
  growth inhibition: -1%
[2]; at 100.0 µM
  growth inhibition: -2%
[3]; at 1.2 µM
  growth inhibition: 0%
[3]; at 3.7 µM
  growth inhibition: -1%
[3]; at 11.0 µM
  growth inhibition: 1%
[3]; at 33.0 µM
  growth inhibition: 1%
[3]; at 100.0 µM
  growth inhibition: 8%
[4]; at 1.2 µM
  growth inhibition: -1%
[4]; at 3.7 µM
  growth inhibition: 4%
[4]; at 11.0 µM
  growth inhibition: -3%
[4]; at 33.0 µM
  growth inhibition: -2%
[4]; at 100.0 µM
  growth inhibition: -5%
[5]; at 1.2 µM
  growth inhibition: -1%
[5]; at 3.7 µM
  growth inhibition: 0%
[5]; [17]
  growth inhibition: 1%
[5]; at 11.0 µM
  growth inhibition: 1%
[5]; at 33.0 µM
  growth inhibition: 1%
[5]; [18]
  growth inhibition: 2%
[5]; at 50.0 µM
  growth inhibition: 57.6%
[5]; at 100.0 µM
  growth inhibition: 0%
[6]; at 1.2 µM
  growth inhibition: -6%
[6]; at 3.7 µM
  growth inhibition: -5%
[6]; [17]
  growth inhibition: -2%
[6]; at 11.0 µM
  growth inhibition: -6%
[6]; at 33.0 µM
  growth inhibition: -3%
[6]; [18]
  growth inhibition: 8%
[6]; at 50.0 µM
  growth inhibition: 15.1%
[6]; at 100.0 µM
  growth inhibition: -5%
[7]; at 1.2 µM
  growth inhibition: -1%
[7]; at 3.7 µM
  growth inhibition: 2%
[7]; at 11.0 µM
  growth inhibition: 2%
[7]; at 33.0 µM
  growth inhibition: 0%
[7]; at 100.0 µM
  growth inhibition: -1%
[8]; [17]
  growth inhibition: 0%
[8]; [18]
  growth inhibition: 5%
[8]; at 50.0 µM
  growth inhibition: 23.2%
[9]; at 1.2 µM
  growth inhibition: -5%
[9]; at 3.7 µM
  growth inhibition: -4%
[9]; at 11.0 µM
  growth inhibition: -3%
[9]; at 33.0 µM
  growth inhibition: 1%
[9]; at 100.0 µM
  growth inhibition: -3%
[10]; [17]
  growth inhibition: -2%
[10]; [18]
  growth inhibition: 2%
[10]; at 50.0 µM
  growth inhibition: 50%
[11]; at 1.2 µM
  growth inhibition: -2%
[11]; at 3.7 µM
  growth inhibition: -2%
[11]; [17]
  growth inhibition: 0%
[11]; at 11.0 µM
  growth inhibition: -2%
[11]; at 33.0 µM
  growth inhibition: -2%
[11]; [18]
  growth inhibition: 7%
[11]; at 50.0 µM
  growth inhibition: 11.8%
[11]; at 100.0 µM
  growth inhibition: 5%
[12]; at 1.2 µM
  growth inhibition: -1%
[12]; at 3.7 µM
  growth inhibition: -1%
[12]; at 11.0 µM
  growth inhibition: 0%
[12]; at 33.0 µM
  growth inhibition: 0%
[12]; at 100.0 µM
  growth inhibition: -1%
[13]; at 1.2 µM
  growth inhibition: -2%
[13]; at 3.7 µM
  growth inhibition: -3%
[13]; at 11.0 µM
  growth inhibition: -1%
[13]; at 33.0 µM
  growth inhibition: -2%
[13]; at 100.0 µM
  growth inhibition: -1%
[14]; at 1.2 µM
  growth inhibition: -2%
[14]; at 3.7 µM
  growth inhibition: -2%
[14]; at 11.0 µM
  growth inhibition: -2%
[14]; at 33.0 µM
  growth inhibition: -2%
[14]; at 100.0 µM
  growth inhibition: 0%
[15]; [17]
  growth inhibition: -1%
[15]; [18]
  growth inhibition: 6%
[15]; at 50.0 µM
  growth inhibition: 6.95%
[16]; at 1.2 µM
  growth inhibition: -2%
[16]; at 3.7 µM
  growth inhibition: -1%
[16]; at 11.0 µM
  growth inhibition: 0%
[16]; at 33.0 µM
  growth inhibition: -2%
[16]; at 100.0 µM
  growth inhibition: 0%
